PubChem BioAssay AID540333 (Southern Research Specialized Biocontainment Screening …, 2011)
In all, about 10,000 compounds went through this assay and about 320 (3.2%) were called active. The list comes from a sample in which actives are over-represented; it also holds similar structures and randomly drawn compounds. A number with no mark means an inactive call. No stated cut-off is given here; in the data, active means CPE inhibition mostly above about 9.1% (no sharp cut-off); inactive means mostly below about 7.2%.

Experiment: antivirals protecting cells from dengue CPE – CPE readout, HTS (AID 540333)
Settings: Dengue virus CPE inhibition in host cells, at 20 µM; active compounds read high

| Structure (SMILES) | CPE inhibition |
| --- | --- |
| O=C(c1cc([N+](=O)[O-])ccc1N1CCCCC1)N1CCCC1 | 0.545% |
| COc1ccc(CCNC(=O)c2ccccc2N(C)S(=O)(=O)c2ccccc2)cc1 | inactive |
| CC1CC(C)CN(C(=O)C(NS(=O)(=O)c2ccc(Br)s2)c2ccccc2)C1 (stereo unspecified) | 24.6% (active) |
| Cc1ccccc1N1CCN(C(=S)c2ccc([N+](=O)[O-])cc2)CC1 | inactive |
| CC(C(=O)Nc1sc2c(c1C(=O)NCC1CCCO1)CCC2)N1C(=O)c2ccccc2C1=O (stereo unspecified) | inactive |
| C[C@@H](NC(=O)c1nc[nH]c1C(=O)OCc1ccccc1)c1ccccc1 | 0.97% |
| c1ccc2c(c1)CCN(c1nc(CN3CCOCC3)nc3sc4c(c13)CCCC4)C2 | 7.32% |
| S=C(NCC1CCCO1)Nc1ccc(Cl)cc1 (stereo unspecified) | 0.15% |
| COc1cccc(SCc2noc(C(=O)NCCN(C)C)c2C(=O)NCCN(C)C)c1 | 0.54% |
| Cc1cc(-c2n[nH]c(=S)n2/N=C/c2ccccc2[N+](=O)[O-])n[nH]1 | 0.73% |
| O=C(OC(C(=O)Nc1cc(Cl)cc(Cl)c1)c1ccccc1)C1=COCCO1 (stereo unspecified) | 32.8% (active) |
| O=C1[C@@H]2[C@@H]3C[C@@H]([C@H]4ON=C(c5ccc(Cl)cc5)[C@@H]34)[C@@H]2C(=O)N1C1CCCCC1 | 10.9% |
| CC(C)C(=O)NCCc1c[nH]c2ccccc12 | 0.48% |
| COc1ccc(C2CC(c3ccccc3)=NN2C(=O)COC(=O)C2CC2)cc1 (stereo unspecified) | 1.49% |
| Clc1ccc(CNCc2cccs2)c(Cl)c1 | 0.01% |
| COc1ccc(NC(=O)c2ccc(C#N)cc2)cc1NS(=O)(=O)c1ccc(F)cc1 | inactive |
| Cc1ccc(NP(=O)(c2ccc(N(C)C)cc2NC(=O)c2cccs2)N2CCOCC2)cc1 (stereo unspecified) | 2.19% |
| COc1cc(/C=C2/C(=O)NN(c3cccc(F)c3)C2=O)ccc1OC(=O)c1ccco1 | 3.78% |
| CN(C)c1cccc2c1C(=O)c1ccccc1C2=O | inactive |
| CN(CC(=O)Nc1ccccc1Cl)C(=O)CSc1nc2ccccc2s1 | inactive |
| COc1ccc(N(CC(=O)Nc2cccc([N+](=O)[O-])c2C)S(C)(=O)=O)cc1OC | inactive |
| COC(=O)Cc1ccc(NC(=S)N2CCN(c3cccc(O)c3)CC2)cc1 | 0.105% |
| O=c1[nH]cnc2c1c(-c1ccccc1)cn2-c1ccc(Br)cc1 | 11.8% (active) |
| COc1ccc(CNc2nc(-c3ccccc3)nn2C(=O)c2ccc([N+](=O)[O-])cc2)cc1 | inactive |

| Structure (SMILES) | CPE inhibition |
| --- | --- |
| CC(=O)c1ccc(NC(=O)CN2C(=O)/C(=C/C(C)=C/c3ccccc3)SC2=S)cc1 | 0.22% |
| Cc1noc(C)c1CN(C(=S)NC(C)C)c1ccccc1 | inactive |
| COc1cccc(/C=C(/C(=O)OCC(=O)NC2CCCC(C)C2C)c2ccccc2)c1 (stereo unspecified) | 28.3% (active) |
| CCOC(=O)C1=C(C)N(Cc2ccccc2)C(=O)NC1c1ccccc1OS(=O)(=O)c1ccccc1[N+](=O)[O-] (stereo unspecified) | 14.2% (active) |
| O=C(N/N=C/c1ccc(-c2ccccc2[N+](=O)[O-])o1)[C@H]1C[C@@H]1c1ccccc1 | inactive |
| O=C(NNS(=O)(=O)c1ccc(Cl)cc1)c1ccc(S(=O)(=O)N2CCCCC2)cc1 | inactive |
| CC(Sc1nc(-c2ccccc2)cc(C(F)(F)F)n1)C(=O)Nc1ccc2c(c1)OCO2 (stereo unspecified) | 3% |
| Cc1ccc(C)c(Nc2ncnc(N)c2[N+](=O)[O-])c1 | 6.21% |
| Cc1ccc(Nc2nnc(SC(C)C(=O)Nc3c(C)n(C)n(-c4ccccc4)c3=O)s2)cc1 (stereo unspecified) | inactive |
| S=C(Nc1ccc(Oc2ccccc2)cc1)NC1CCCCCC1 | 0.02% |
| CCN1C(=O)[C@H]2[C@@H](c3ccc(-c4ccc(Cl)c(Cl)c4)cc3)N3CCCC[C@@]3(C(=O)OC)[C@H]2C1=O | 15.9% (active) |
| CCN(CC)S(=O)(=O)c1ccc(NS(=O)(=O)c2ccc(O)c([N+](=O)[O-])c2)cc1 | 0.085% |
| CCOC(=O)/C=C/C(=O)OCC(=O)NC(c1ccccc1)c1ccccc1 | 0.285% |
| N#C/C(=C\c1ccc(Sc2ccccc2)o1)c1nc2ccccc2[nH]1 | 13% (active) |
| O=C1C=C(c2ccc(Cl)c(C(F)(F)F)c2)C[C@@H](c2ccc3c(c2)OCO3)C1 | 7.58% |
| C/C(=N\Nc1ccc([N+](=O)[O-])cc1)c1ccc(-n2nncc2C)cc1 | inactive |
| CCOC(=O)c1c(-c2ccc(F)cc2)csc1NC(=O)CCN1C(=O)c2ccccc2C1=O | 1.4% |
| CCCS(=O)(=O)Nc1c(OC)ccc2c1c(C(=O)OCC)c(C)n2C | inactive |
| CCCCCCSc1ccc([C@@H]2[C@@H]3C(=O)N(CC)C(=O)[C@@H]3[C@]3(C(=O)OC)CCCCN23)cc1 | 16.4% (active) |
| O=C1S/C(=C/c2ccccc2)C(=O)N1CC(O)Cn1c2ccccc2c2ccccc21 (stereo unspecified) | 16.2% (active) |
| O=C(CCl)N(c1ccccc1)C1CCS(=O)(=O)C1 (stereo unspecified) | inactive |
| Cc1ccc(NC(=S)NCCc2ccc(S(N)(=O)=O)cc2)cc1C | inactive |
| CCCCNc1c(-c2ccc(-c3cccc(Cl)c3)cc2)nc2ccc(Cl)cn12 | 9.97% (active) |
| COc1ccc(NCc2ccccc2[N+](=O)[O-])cc1OC | 1.54% |

| Structure (SMILES) | CPE inhibition |
| --- | --- |
| CCC1Nc2ncnc(N3CCN(c4ccccc4)CC3)c2N(Cc2ccc(Br)cc2)C1=O (stereo unspecified) | 11.1% (active) |
| COc1ccc(N=C2SC(CC(=O)Nc3ccccc3OC)C(=O)N2Cc2ccco2)cc1 (stereo unspecified) | 1.94% |
| O=C(Cn1c(COc2ccc(Cl)cc2)nc2ccccc21)NCC(F)(F)F | inactive |
| Cc1ccc(-n2nc(C)c(C3(O)C(=O)N(C(C)C)c4ccccc43)c2N)cc1 (stereo unspecified) | inactive |
| Cc1cc(-c2n[nH]c(=S)n2/N=C/c2cccc([N+](=O)[O-])c2)n[nH]1 | 0.265% |
| CCCCCCCNC(=O)C1(CC2CC(c3cccc(Br)c3)=NO2)CCN(C(=O)Cc2ccc(F)cc2)CC1 (stereo unspecified) | 21.7% (active) |
| COCCCNC(=O)c1cccc2c(=O)c(C)c(-c3ccccc3)oc12 | 0.515% |
| CCOC(=O)c1c(C)nc2ccc(Cl)cc2c1-c1ccccc1 | 0.765% |
| Cc1ccc(NC(=O)c2ccc(NCCN)c([N+](=O)[O-])c2)cc1 | 3.98% |
| COC(=O)c1c(NC(NC(=O)C(C)C)C(Cl)(Cl)Cl)sc2c1CCC2 (stereo unspecified) | 13.8% (active) |
| O=C(COc1ccccc1[N+](=O)[O-])N/N=C/c1cccs1 | inactive |
| Cc1cc(C(=O)OC(C(=O)Nc2ccc(C)c(Cl)c2)c2ccccc2)c(C)o1 (stereo unspecified) | 14.6% (active) |
| CCOc1cc(/C=C/c2cc(C(=O)O)c3ccccc3n2)ccc1O | 0.055% |
| O=C(/C=C/c1cccc(Cl)c1)NCc1ccncc1 | 0.12% |
| CC(NS(=O)(=O)c1ccc2c(c1)OCCCO2)C(=O)O (stereo unspecified) | 0.55% |
| O=C(/C=C/c1ccc(Br)cc1)NC(=S)Nc1ccc(S(=O)(=O)Nc2nccs2)cc1 | inactive |
| CCOP(=O)(OCC)C(Nc1ccccc1)c1cc(OC)ccc1OC (stereo unspecified) | inactive |
| CCOc1ccc(C(=O)Nc2cc(-c3nc4ccccc4[nH]3)ccc2Cl)cc1[N+](=O)[O-] | inactive |
| COC(=O)c1c(NC(=O)CC2Sc3ccc(C(F)(F)F)cc3NC2=O)sc(C)c1C (stereo unspecified) | 0.71% |
| COc1cc(C=Nc2cccc([N+](=O)[O-])c2C)ccc1OC(C)=O | 4.63% |
| CCN1CCN(C(=S)NC(C)c2ccccc2)CC1 (stereo unspecified) | inactive |
| CCOP(=O)(OCC)C(NC(=O)Nc1ccccc1)C(N)=O (stereo unspecified) | 1.93% |
| Cc1c(NC2=C(Cl)C(=O)N(c3ccccc3Cl)C2=O)c(=O)n(-c2ccccc2)n1C | inactive |
| CCCCn1c(-c2ccco2)n[nH]c1=S | 1.02% |

| Structure (SMILES) | CPE inhibition |
| --- | --- |
| O=C1[C@@H]2[C@@H]3C[C@@H]([C@H]4ON=C(c5ccc(Cl)cc5Cl)[C@@H]34)[C@@H]2C(=O)N1C1CCCCC1 | 14.8% (active) |
| O=C(NCCc1nc2ccccc2[nH]1)/C(=C/c1ccc2c(c1)OCO2)NC(=O)c1ccccc1 | inactive |
| CCOC(=O)CN1C(=O)S/C(=C/c2ccc3c(c2)n(C)c(=O)n3C)C1=O | 0.01% |
| O=C(Nc1cccc(Cl)c1)Nc1ccc2c(c1)C(=O)OC2 | inactive |
| N#C/C(=C\c1cn(Cc2cccc(F)c2)c2ccccc12)C(=O)NCc1ccco1 | 0.23% |
| CCOC(=O)[C@H]1[C@H]2COc3ccccc3[C@@H]2N2C(=O)c3cc(C)ccc3NC(=O)[C@@]12C | 0.17% |
| Cc1ccc(NC(=O)CSc2nn(-c3ccc(Cl)cc3)c(=S)s2)cc1S(=O)(=O)N(C)C | 2.52% |
| COC(=O)Cn1c(C(=O)N2CCCC2)cc2c1C[C@H]1CN(C(=O)c3ccccc3)[C@@](Cc3ccc(F)cc3)(C(=O)OC)[C@@H]21 | 0.235% |
| COc1ccc(NC(=S)N(CCN(C)C)C(C)c2ccco2)cc1 (stereo unspecified) | 1.96% |
| CCOc1cc(/C=C2\NC(=S)N(c3c(C)n(C)n(-c4ccccc4)c3=O)C2=O)ccc1O | 0.065% |
| CC(C)c1ccccc1NC(=O)COC(=O)Cc1c[nH]c2ccccc12 | inactive |
| S=C(Nc1ccccc1Oc1ccccc1)Nc1cccc(Cl)c1Cl | 12.8% (active) |
| COc1ccc2[nH]c(=O)c(CN(Cc3cccs3)C(=S)Nc3cccc(C)c3)cc2c1 | 9.5% (active) |
| Cc1cc(C)c(-c2csc(NC(=O)c3n[nH]c(=O)c4ccccc34)n2)c(C)c1 | 2.35% |
| CCOC(=O)CN1C(=O)N[C@@H](c2ccccc2)[C@@H](C(=O)OC)[C@H]1C | 0.065% |
| Cc1cc(C)nc(Sc2ccc([N+](=O)[O-])cc2[N+](=O)[O-])n1 | 14.6% (active) |
| COC(=O)N1[C@H](C)C=C[C@]1(Cc1ccccc1)C(=O)NCCCNc1ncc(C(F)(F)F)cc1Cl | 9.39% (active) |
| CCC(=O)NC(=S)Nc1ccc(NC(=O)COc2ccccc2)cc1 | inactive |
| Cc1ccc(NC(=O)c2ccc(NCCN)c([N+](=O)[O-])c2)cc1Cl | 0.22% |
| COC(=O)C1(CC2CC(c3ccncc3)=NO2)CCN(C(=O)OC(C)(C)C)CC1 (stereo unspecified) | inactive |
| COc1ccc(N=Cc2cc3c(cc2O)OC(N)=C(C#N)C3c2ccccc2)cc1 (stereo unspecified) | 13.1% (active) |
| Cc1cccc([C@@H]2[C@@H]3C(=O)N(Cc4ccccc4)C(=O)[C@@H]3[C@]3(Cc4ccccc4)C(=O)N(c4ccccc4)C(=O)N23)c1 | 0.915% |
| CCOCC(O)CNc1ccccc1 (stereo unspecified) | inactive |
| Cc1ccc(-n2c(SCC(=O)N3c4ccccc4Sc4ccccc43)nnc2-c2ccncc2)cc1 | 13.2% (active) |
